OPRM1-OPRD1 inv: inverse agonists of human mu-delta opioid receptor heterodimerization; P35372+P41143; cell-based MOR-DOR heterodimer luminescence, inverse agonism; inhibition, % at 9.3 µM; 340,000 compounds, 0.21% hits; in the data active means inhibition above about 22%, passing the limit was not always enough;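 further: 0% = cells with DMSO and 100% = wells without cells with DMSO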
HTR5A ag: HTR5A agonism, opioid heterodimer counter-screen; HTR5A agonist assay, luminescence, cell-based; P47898; AID 504692; activation, % at 9.3 µM; 340,000 compounds, 0.61% hits; in the data active means activation mostly above about 9.5%, no sharp cut-off; inactive means mostly below about 7.6%;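 further: 0% = cells with vehicle only and 100% = reference agonist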
HTR5A inv ctr: counter-screen for OPRM1-OPRD1 inverse agonists: human HTR5A inverse agonism; HTR5A cell line, luminescence; inhibition, % at 9.3 µM; 340,000 compounds, 0.083% hits; AID 504634; in the data active means inhibition mostly above about 23%, no sharp cut-off; inactive means mostly below about 18%;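 further: 0% = cells with DMSO and 100% = no-cell wells with DMSO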
MOR-DOR ag: agonists of human mu-delta opioid receptor heterodimerization. 340,000 compounds, 0.3% hits. P35372+P41143. activation, % at 9.3 µM. AID 504326. cells, OPRM1-OPRD1 heterodimerization, luminescence; in the data active means activation above about 18%;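 further: 0% = vehicle-treated cells and 100% = reference agonist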
Active calls of the source: *; i = inactive. An excerpt weighted towards active compounds, which were near 1.1% of everything screened.

SMILES | OPRM1-OPRD1 inv | HTR5A ag | HTR5A inv ctr | MOR-DOR ag
CC[C@@H](C(=O)[C@@H](C)[C@@H](O)[C@H](C)CCc1ccc(C)c(O)c1C(=O)O)[C@H]1O[C@](CC)([C@H]2CC[C@](O)(CC)[C@H](C)O2)C[C@@H]1C | i | 40.1* | -143.2 | 102.0*
COc1cccc(-c2nc(CS(=O)(=O)CC(=O)Nc3cc(F)ccc3F)c(C)o2)c1 | -2.3 | 10.7* | -13.6 | 0.5
CC1CC(C)CN(CC(=O)N2CCCc3c2c(=O)oc2ccc(OCc4ccccc4)cc32)C1 (stereo not given) | -28.0 | 6.8 | -2.2 | 4.7
COc1ccc(Nc2nc(N)nc(CCl)n2)cc1 | -107.9 | 48.4* | -175.8 | 21.2*
Cn1nc(OCc2ccccc2)ccc1=O | 13.8 | -0.4 | -15.6 | -2.4
COc1ccc(C)cc1NC(=O)NNC(=O)C1CCC(C(C)(C)C)CC1 (stereo not given) | -32.3 | 13.1* | -37.5 | 6.3
COC1Cc2ccccc2N(C(=O)N2CCN(CCO)CC2)c2ccccc21 (stereo not given) | -13.2 | 13.8* | -12.4 | 2.9
Cc1nc2oc3ccccc3c(=O)c2c(=O)n1Cc1ccccc1 | 9.4 | -5.6 | 1.1 | -1.9
COc1ccc(C)cc1-n1c(SCC(=O)NCC2CCCO2)nc2c([nH]c3ccccc32)c1=O (stereo not given) | -3.3 | 1.9 | -14.6 | 0.6
CC(=O)n1cc(N(C(=O)CCl)c2ccc([N+](=O)[O-])cc2)c2ccccc21 | -101.4 | 27.4* | -3.9 | 19.8*
Cc1ccc(S(=O)(=O)Nc2cccc(C(=O)NCC(c3ccco3)N(C)C)c2)cc1F (stereo not given) | -43.9 | -0.6 | 1.6 | 8.4
COC(=O)c1cc2c(s1)CS(=O)C2 (stereo not given) | 4.8 | 12.1* | 7.0 | -0.9
CC(C)(C)c1cc(NC(=O)Nc2ccccc2)no1 | -29.4 | 11.3* | -43.7 | 6.2
Cc1ccc(CN2C(=O)C(C)Nc3ncnc(N4CCN(c5ccccn5)CC4)c32)cc1 (stereo not given) | 55.5* | -17.1 | 56.0* | -12.1
O=C(/C=C/c1ccccc1)NNC(=O)c1cccc(Cl)c1 | 2.7 | -0.1 | -0.1 | -0.5
CCOc1cc(C(c2c(C)[nH][nH]c2=O)c2c(C)[nH][nH]c2=O)ccc1OCc1ccc([N+](=O)[O-])cc1 | 0.9 | 11.5* | -55.4 | -0.2
CCC(C)(C)n1nnnc1C(c1ccc(F)cc1)N1CCN(C(=O)c2ccco2)CC1 (stereo not given) | 16.4 | 1.2 | 3.8 | -2.6
Cc1cccc(OCCCC(=O)Nc2nc3ccccc3[nH]2)c1 | -0.2 | 10.4* | -28.6 | 0.0
Cc1ccc(CN2C(=O)C(CC(C)C)Nc3ncnc(N4CCN(c5ccccc5)CC4)c32)cc1 (stereo not given) | 7.6 | 4.7 | 9.1 | -1.3
CC(C)n1nc(C(=O)OCC(=O)NCCc2ccc(S(N)(=O)=O)cc2)c2ccccc2c1=O | 15.1 | 0.8 | -3.2 | -3.8
COc1cc(C(=O)C(=O)c2ccc(OC)c(OC)c2)ccc1O | 17.4 | -5.2 | 20.2 | -3.4
O=C(CSc1nc(C(F)(F)F)cc(=O)[nH]1)N1CCC(Cc2ccccc2)CC1 | 6.5 | 4.8 | 9.8 | -1.3
CCOC(=O)[C@H]1[C@H]2COc3ccc(Br)cc3[C@@H]2N2C(=O)c3ccc(Cl)cc3NC(=O)[C@@]12C | -6.8 | 1.5 | -5.3 | 1.2
CCC(=O)Nc1cccc(SC)c1 | -16.6 | 12.7* | 15.0 | 2.7
Cn1c(=O)[nH]c(=O)c2c1nc(NC1CCCC1)n2Cc1ccccc1 | 7.8 | 10.0* | -37.9 | -1.6
SMILES | OPRM1-OPRD1 inv | HTR5A ag | HTR5A inv ctr | MOR-DOR ag
O=S(=O)(NN=C1CCCCCC1)c1ccccc1 | 1.2 | 13.0* | -28.1 | -0.2
Cc1ccc2c(NC(=S)NC(=O)c3ccccc3)cccc2n1 | 23.6 | 4.7 | 16.1 | -7.2
COc1cc(Cl)c(C)cc1NC(=O)CNC(C)c1ccccc1OC (stereo not given) | 2.9 | 10.3* | 8.7 | -0.5
Cc1cccc(N2CCN(S(=O)(=O)c3ccc4c(c3)NC(=O)CS4)CC2)c1C | -56.0 | 11.8* | -14.7 | 11.0
CC1Nc2ncnc(N3CCN(c4ccccn4)CC3)c2N(Cc2ccccc2)C1=O (stereo not given) | 44.8* | -13.9 | 43.2* | -9.8
CSc1cccc(NC(=O)CNC(=O)c2ccc3c(c2)OCO3)c1 | 4.1 | 10.5* | 23.7 | -0.6
O=C1NC(=O)C2(C=C(c3ccccc3)C(O)(c3ccccc3)C2)N1 (stereo not given) | 9.3 | -1.5 | 6.0 | -1.9
COc1cc2c(C(=O)N(C)c3ccc(F)cc3)cn(C)c(=O)c2cc1OC | 16.8 | -0.4 | 1.4 | -3.5
CN(C)C(CNC(=O)C1CCN(S(=O)(=O)c2ccccc2)CC1)c1ccccc1 (stereo not given) | -1.3 | 6.4 | -17.4 | 0.2
COc1ccc(CN2C(=O)C(C)Nc3ncnc(N4CCN(c5ccccn5)CC4)c32)cc1 (stereo not given) | 70.4* | -21.6 | 63.4* | -12.2
O=C(NC(=S)Nc1ccc(O)cc1)c1ccccc1Cl | 9.4 | -3.1 | 1.7 | -1.9
Cc1ccc(C(=O)NC(=S)Nc2ccc(Oc3ccc(Cl)cc3)cc2)cc1 | -6.0 | 1.7 | 7.1 | 1.1
C=C(C)C(=O)Nc1cccc(C2=NOC3(C2)C[C@@H](C(N)=O)N(C(=O)CC(c2ccccc2)c2ccccc2)C3)c1 (stereo not given in full) | 9.8 | -1.3 | -0.8 | -2.1
CCC1Nc2ncnc(N3CCN(c4ccccc4)CC3)c2N(Cc2ccc(OC)cc2)C1=O (stereo not given) | 57.3* | -15.7 | 51.8* | -12.5
CN(C)S(=O)(=O)c1ccc(NC(=O)COC(=O)C2COc3ccccc3O2)cc1 (stereo not given) | 0.0 | 0.0 | 0.8 | 0.0
COc1cccc(C2C=C(c3ccc(Br)s3)Nc3ncnn32)c1OC (stereo not given) | 17.8 | 1.7 | 15.9 | -3.1
CCOC(=O)N1CCC(NC(=O)CCC(=O)N2CCOc3ccc(C)cc32)CC1 | -5.1 | 1.5 | 0.5 | 0.8
O=C1CCc2cc(S(=O)(=O)N3CCN(c4cccc(C(F)(F)F)c4)CC3)ccc2N1 | -125.6 | 13.4* | -28.2 | 24.7*
CC(=O)NC(Cc1ccccc1)C(C)=O (stereo not given) | 15.6 | -1.8 | 4.7 | -3.3
COc1ccc(C2C(C#N)=C(N)Oc3c2c(C)nn3-c2ccccc2)cc1Cn1nc(C)c([N+](=O)[O-])c1C (stereo not given) | -1.8 | 13.7* | -40.4 | 0.3
O=C(C#Cc1ccccc1)Nc1ccc(F)cc1 | 15.3 | 9.0* | -30.5 | -3.2
O=C(Oc1ccc(Oc2ccccc2)cc1)N1CCC(O)CC1 | 3.9 | 0.6 | -2.4 | -0.7
O=C(NCC1CCN(Cc2ccccc2F)CC1)Nc1cccc(Br)c1 | -14.8 | 13.8* | -49.1 | 3.2
C=CCn1c(CCn2c3ccccc3c3ccccc32)n[nH]c1=S | 9.4 | 1.6 | 24.5 | -2.1
O=C(CCCn1c(=S)[nH]c2ccccc2c1=O)NCCSCc1ccccc1 | 1.7 | 3.6 | -9.9 | -0.3
Cc1ccccc1-c1cc2c(nn1)-c1ccccc1C2=O | 14.3 | 1.0 | -9.7 | -2.4
CCn1c(=O)cc(SCC(=O)N2CCN(c3ccccc3F)CC2)c2ccccc21 | 5.8 | 12.6* | -9.3 | -1.0
c1ccc2c(c1)NC1(CCCCC1)n1c-2nc2ccccc21 | -6.2 | 13.7* | 12.8 | 1.1
CCN(CC)S(=O)(=O)c1ccc2[nH]c(=O)[nH]c2c1 | -8.9 | 9.5* | -13.4 | 1.6
COc1ccc(CC(=O)OCC(=O)Nc2c(C)n(C)n(-c3ccccc3)c2=O)cc1OC | 4.8 | -7.7 | 18.7 | -1.2

Assay outcomes (PubChem BioAssay)
